Screening data from PubChem.
Rows were chosen to be rich in hits. Some 21% of all compounds tested hit in one or more screens of this group.
Giardia FBPA inh: qHTS Assay for Inhibitors of Fructose-1,6-bisphosphate Aldolase from Giardia Lamblia; AID 2451, 2010; 290,000 tested, 0.71% active; Potency, µM (titrated, usually from 59.6 µM), for the others: at the highest dose activity, negative = inhibition, most hits filed as inhibitors; purified Giardia FBPA; note: potency is the fitted concentration of half-maximal effect; % is set by controls: 0 for no effect and ±100 for the full control effect; nearly all actives have a fitted effect of over 55% in size
Target sequence (A8B2U2 whole entry, looked up): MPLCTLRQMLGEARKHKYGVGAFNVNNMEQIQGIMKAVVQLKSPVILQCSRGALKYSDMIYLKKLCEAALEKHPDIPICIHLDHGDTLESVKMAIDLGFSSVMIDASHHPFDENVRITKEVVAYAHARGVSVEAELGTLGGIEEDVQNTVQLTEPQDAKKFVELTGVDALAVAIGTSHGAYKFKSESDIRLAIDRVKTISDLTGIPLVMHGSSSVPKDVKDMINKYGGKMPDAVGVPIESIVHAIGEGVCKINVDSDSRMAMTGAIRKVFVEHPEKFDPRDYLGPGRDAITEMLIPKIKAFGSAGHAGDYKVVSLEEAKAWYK
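40 nM FBPA preincubated 10 min at RT with compound (up to 57.5 uM final), then substrate plus GAPDH/TPI/NAD/arsenate coupling and diaphorase/resazurin added. Fluorescence read after 20 min at RT, 525/598 nm.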
Cycloheximide cs: Cycloheximide Counterscreen for Small Molecule Inhibitors of Shiga Toxin; cell reporter, cycloheximide protein synthesis inhibition counterscreen; max response, %; 300,000 tested, 12% active; AID 2314, 2010; in the data active = max response mostly above about 13%, no sharp cut-off; inactive = mostly below about 14%; note: read at 38.3 µM for the half of the compounds with a filed dose; 0% is about no effect
NS1 function inh: qHTS Assay for Inhibitors of Influenza NS1 Protein Function; Potency, µM (doses to about 46.1 µM), inactives show at the highest dose activity, positive = more growth; AID 2326, 2010; 270,000 tested, 0.4% active; calls by dose curve; note: potency is the fitted concentration of half-maximal effect; actives are rising curves; nearly all actives have a fitted effect of over 50% in size
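Growth recovery, yeast-based: influenza A NS1 expressed in S. cerevisiae causes slow growth, and suppressors are detected by OD600. The parent strain without NS1 is used as positive control.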
Pf growth 48h: Primary qHTS for delayed death inhibitors of the malarial parasite plastid, 48 hour incubation | P. falciparum luciferase growth in erythrocytes, 48 h | Potency, µM (titrated, usually from 28.7 µM), for inactives: top-dose activity change, negative = inhibition, most hits filed as inhibitors | 310,000 tested, 5.9% active | AID 504832, 2011; note: potency is the fitted concentration of half-maximal effect; % is set by controls: 0 for no effect and ±100 for the full control effect
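Compounds are pin-transferred into medium, infected erythrocytes (2% hematocrit, 0.1% parasitemia final) are added, and plates sit one parasite generation at 37 C in 5% CO2. Detection reagent is then added and luminescence measured.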
Pf growth 96h: Primary qHTS for delayed death inhibitors of the malarial parasite plastid, 96 hour incubation; P. falciparum luciferase reporter growth, 96 h; AID 504834, 2011; Potency, µM (highest dose often 28.7 µM), for the others: top-dose activity change, negative = inhibition, most hits filed as inhibitors; 320,000 tested, 6.9% active; note: potency is the fitted concentration of half-maximal effect; % is set by controls: 0 for no effect and ±100 for the full control effect
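Two parasite generations (96 h, 37 C, 5% CO2) of compound exposure in infected erythrocytes (0.05% parasitemia, 2% hematocrit). Luciferase-reporter P. falciparum; decreased luminescence indicates inhibited growth, aimed at apicoplast-acting delayed death.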
Shiga toxin inh: A qHTS for Small Molecule Inhibitors of Shiga Toxin. Vero cells, Shiga toxin protein synthesis inhibition reporter. inhibition, % at 38.7 µM. 290,000 tested, 9.2% active. AID 2315, 2010; in the data active = inhibition mostly above about 28%, no sharp cut-off; inactive = mostly below about 43%; note: 0% is about no effect
* marks the source's active call; other numbers are inactive results; ? = inconclusive; / = not tested or not shown; [ ] = dose if it differs, or a comment. Unless noted, calls come from the whole dose curve; as a rule, active = well fitted curve in the direction sought with a large enough effect; inconclusive = small, poorly fitted or top-dose-only effect, or another doubt; inactive = no such curve, though single readings can be large; an effect the other way counts as inactive or inconclusive.

SMILES | Giardia FBPA inh | Cycloheximide cs | NS1 function inh | Pf growth 48h | Pf growth 96h | Shiga toxin inh
CC(=O)c1c[nH]c2ccc(C)cc2c1=O | 1% | -2 | -4% | 6.6µM* | ? | -10
COc1cc2ccc(=O)oc2c(O)c1OCC=C(C)C | ? | 11 | -5% | 13% | 13% | 85*
Cc1ccc(S(=O)(=O)N2CCC(=O)N(C(COCc3ccc(C(F)(F)F)cc3)C(C)C)CC2)cc1 (stereo unspecified) | -6% | -3 | 6% | ? | 10µM* | -7
COc1ccc(C(=O)Nc2cccc(/C(C)=N\NC(=O)c3ccoc3C)c2)cc1OC | -10% | 45* | -15% | -16% | -5% | 60*
O=C(Cn1c(=O)cnc2ccccc21)NNC(=O)c1ccccc1Cl | / | / | / | 14% | 19% | /
Cc1ccc(NC(=S)NN(C)c2cc(C)nc(C)n2)cc1 | -9% | -5 | 3% | 16% | 0% | -3
COc1cccc(Oc2nc(N)ncc2[N+](=O)[O-])c1 | 6% | 15 | 4% | -1% | -18% | -6
COc1ccc(C(=O)O)cc1S(=O)(=O)NCCN(C)C | -4% | -3 | 0% | 6% | 26% | -3
Cc1cc(C)cc(NC2=NC3(CCCCC3)N=C(N)N2)c1 | -2% | -4 | ? | / | 1µM* | -2
Cn1cccc1C(=O)N1CCC2(CCN(Cc3nccs3)CC2)CC1 | 1% | / | / | / | / | /
Cc1cccc(CCNC(=O)C2CCC(CNc3c(N4CCCC4)c(=O)c3=O)CC2)c1 (stereo unspecified) | 1% | -6 | -4% | / | 9.3µM* | -11
Cc1cccc(NS(=O)(=O)c2cccc(C(=O)NCC3(N4CCCCC4)CCCCC3)c2)c1 | / | / | / | 6.6µM* | 8.3µM* | /
O=C(O)CCC(=O)N1CCc2cc(S(=O)(=O)NCc3ccc(Cl)cc3)ccc21 | / | -4 | 1% | 10% | 12µM* | 1
C/C(=N\NC(=O)c1ccc([N+](=O)[O-])cc1)c1cccc([N+](=O)[O-])c1 | 0% | 11 | / | 27% | ? | 3
O=C(Nc1cc(NC(=O)c2ccccc2F)ccc1Cl)c1ccccc1 | 22% | -2 | -19% | 22% | -1% | -7
CCOc1cc(CNc2ccc(N3CCCCC3)cc2)cc(Br)c1OCC(=O)NC(C)(C)C | -7% | 14* | -27% | ? | 13µM* | 22
CCCc1cc(=O)oc2cc(OC3CCCCC3=O)ccc12 (stereo unspecified) | 8% | 13 | -3% | 13% | 4% | -2
CCOc1ccc(S(=O)(=O)N2CCCCC2)cc1NC(=O)C1CSC2(C)CCC(=O)N12 (stereo unspecified) | / | / | / | 1µM* | ? | /
CCOc1ccc(CCNC(=O)C2CCN(S(=O)(=O)CC)CC2)cc1OCC | -1% | -1 | -8% | 50% | 2.6µM* | -11
OC(COc1ccc(F)cc1Cl)CN1CCC(Cc2ccccc2)CC1 (stereo unspecified) | 3% | -5 | -4% | 12µM* | ? | 1
O=C(Cn1c(C(=O)NCc2ccco2)cc2sccc21)c1ccccc1 | 0% | 24* | -35% | ? | -12% | -3
COc1ccccc1/C=N/NC(=O)NC12CC3CC(CC(C3)C1)C2 | 0% | -5 | 3% | ? | 2% | -2
CCCCOc1ccc(C(=O)Nc2ccc(N3CCN(C(=O)C(C)C)CC3)cc2)cc1 | 1% | -4 | 2% | 9.3µM* | / | -6
Cc1nn(Cc2ccccc2)c(C)c1C=C1C(=O)NC(=O)NC1=O | 0% | -4 | 13% | 0% | 8.3µM* | -6
O=C(Nc1nnc(-c2ccccc2)o1)c1nc2ccccc2s1 | -12% | -4 | 2% | 32% | 5% | 2
CCCC[C@@H]1CCCO[C@@](C(=O)NCc2ccc(S(C)(=O)=O)cc2)(C(F)(F)F)C1 | -1% | -5 | / | / | / | 15
Nc1ccc(C(=O)Nc2cccc(NC(=O)c3ccc(N)cc3)c2)cc1 | 1% | 2 | -4% | 23% | ? | -2
COC(=O)CNC(=O)C1Cc2ccccc2CN1S(=O)(=O)c1ccc(F)cc1 (stereo unspecified) | ? | -3 | 1% | -11%[0.00184 µM] | -7% | 23
C/C=C/c1ccc(OCC(=O)OCC)c(OC)c1 | 1% | 14* | -2% | ? | 15% | 37
